Source: PubChem BioAssay AID1117319 (Southern Research Institute, 2015)
Several values for one entry are separate records, joined by “and”; a condition that tells them apart may be missing. Equal values may be shown once. In all, about 260,000 compounds went through this assay and about 1,500 (0.58%) were called active. Roughly 5% stayed inconclusive and do not appear here.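 Rule for the calls: active = inhibition above a set limit at one or more doses, reproduced on every date tested; inconclusive = results disagree between test dates, or hit never tested in dose response; inactive = the rest.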 Not all results are given here. Measured potencies and affinities stand elsewhere.

Biological target: Virion infectivity factor (Human immunodeficiency virus type 1 group M subtype B (isolate BH10)) + Virion infectivity factor (Human immunodeficiency virus type 1 group M subtype B (isolate BRU/LAI)) + Virion infectivity factor (Human immunodeficiency virus type 1 group M subtype B (isolate PCV12)) + Virion infectivity factor (Human immunodeficiency virus type 1 group M subtype B (isolate HXB2)) + DNA dC->dU-editing enzyme APOBEC-3G (Homo sapiens) (UniProt P69720+P69721+P69722+P69723+Q9HC16)
Assay: HIV-1 Vif–A3G interaction blockers – biochemical, TR-FRET, GST-Vif 1-94, biotin-A3G peptide, dose response retest, primary screen (AID 1117319);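 note: Vif residues 1-94 fused to GST binding biotinylated APOBEC3G peptide 110-148; 0% = full assay without inhibitor and 100% = GST in place of GST-Vif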
Details: TR-FRET GST-Vif / biotin-A3G peptide binding; hits give high values

inhibition, inactive:
COc1ccc(OC)c(NC(=O)CNC(=O)Cn2c(C)cc3ccccc3c2=O)c1 7.41%
O=C(c1ccco1)N1CCN(C(=O)C2Cc3ccccc3CN2S(=O)(=O)c2ccc(F)cc2)CC1 (stereo unspecified) -4.72%
CN(Cc1cccc2cnccc12)C(=O)c1cc(COc2ccc(F)cc2F)on1 -7.76%
COc1cccc(CN2CCN(Cc3cccc4c3OCO4)CC2CCO)c1 (stereo unspecified) -2.33%
CCOC(=O)C(C(=O)NCc1ccc(F)cc1)c1ncc(C(F)(F)F)cc1Cl (stereo unspecified) 5.68%
Nc1ncnc(Nc2cc(C(F)(F)F)cc(C(F)(F)F)c2)n1 11%
COc1ccc(C(=O)N/C(=C/c2cccnc2)C(=O)N2CCCCCC2)cc1OC 2.36%
COc1ccccc1C(=O)N/C(=C\c1ccc(Br)cc1)C(=O)NCCC(=O)O -1.86%
Cc1oc(/N=C/c2ccc(O)cc2O)c(C#N)c1C -3.01%
Cc1oc(/N=C/c2ccccc2O)c(C#N)c1C 6.98%
Clc1cccc(C2=NOC(c3nnc(-c4ccccc4)o3)C2)c1 (stereo unspecified) -9.96%
Cc1cc(C)c(OCCNC(=O)c2ccccc2Sc2ccccc2C#N)c(C)c1 -2.47%
CC(=O)Oc1ccc(N2C(=O)C3C4C=CC(O4)C3C2=O)cc1 (stereo unspecified) -0.5%
CCC(C)NC(=O)c1ccc2c(SCC(=O)O)c3c(nc2c1)CCCC3 (stereo unspecified) 7.55%
CCCN(C(=O)c1ccc2c(SCC(=O)O)c3c(nc2c1)CCC3)c1cccc(C)c1 18.7%
O=C(O)CSc1c2c(nc3cc(C(=O)N4CCCC4)ccc13)CCCC2 4.71%
CCOC(=O)C1CCN(C(=O)c2ccc3c(SCC(=O)O)c4c(nc3c2)CCCC4)CC1 -8.86%
COc1cccc(/C=C2\SC(=S)N(CC(=O)N(C)C3CCS(=O)(=O)C3)C2=O)c1 (stereo unspecified) 3.59%
Cc1c(Cl)cccc1Nc1nc(N)nc(CSC(=S)N2CCOCC2)n1 0.88%
NS(=O)(=O)c1ccc(CCNS(=O)(=O)c2ccccc2)cc1 22.8%
O=C(CSc1ccc2nnc(-c3ccncc3)n2n1)Nc1nccs1 -1.26%
O=S(=O)(NCCN1CCCC1)c1ccc(C(F)(F)F)cc1 1.25%
Cc1cc(-c2ccccc2)[nH]c(=O)c1C#N -1.26%
N#Cc1c(-c2ccccc2)cc(-c2ccccc2)[nH]c1=O -8.66%
COc1ccc(-c2cc(C(F)(F)F)c(C#N)c(=O)[nH]2)cc1 -2.26%
N#Cc1c(-c2cccc(Br)c2)cc(-c2ccco2)[nH]c1=O 15.1%
COC(=O)c1ccc(NC(=S)N2CCN(Cc3ccccc3)CC2)cc1 10.9%
O=C(c1ccc(COc2ccc3ccccc3c2)o1)N1N=C(C(F)F)CC1(O)C(F)F (stereo unspecified) -0.12%
COc1cc2[nH]c(=S)nc(NCc3ccc(C)cc3)c2cc1OC -6.65%
O=C1C(O)=CC(=C(c2ccccc2)c2ccccc2)c2ccccc21 15.1%
Cc1ccc2c(CC(=O)OCc3csc(C)n3)coc2c1 11.1%
COc1cccc(OC)c1C(=O)OCC(=O)NCC(C)C 14.3%
CCC1(C)N([O-])C(C)=C(c2ccccc2)[N+]1=O (stereo unspecified) 4.55%
CC1(C)N([O-])C2=C(CCCC2)[N+]1=O 4.01%
CCc1ccc(N(C(=O)c2csnn2)C(C(=O)NC(C)(C)C)c2ccccn2)cc1 (stereo unspecified) 0.91%
O=C(c1n[nH]c(=O)c2ccccc12)N1CCN(Cc2ccc3c(c2)OCO3)CC1 4.07%
CCN(CC(=O)Nc1c(F)cccc1F)C(=O)c1ccc(N2CCCC2=O)cc1 -13.8%
CCOC(=O)c1csc(NC(=O)c2cc3ccccc3o2)n1 0.78%
Cc1csc(NC(=O)c2cc3ccccc3o2)n1 0.57%
Cc1ccc(OCC(=O)NCc2ccc3c(c2)OCO3)c([N+](=O)[O-])n1 8.23%
CC(C)C(=O)Nc1nnc(Cc2ccccc2)s1 -2.22%
CCN1CCC(=NNC(=O)c2ccco2)CC1 5.57%
CNC(=O)CC12CC3CC(CC(C3)C1)C2 6.4%
CCOP(=O)(OCC)c1nc(-c2cccc([N+](=O)[O-])c2)oc1N1CCCCC1 5.71%
COc1ccc(CCn2c(C)cc(C(=O)CSc3nnnn3C)c2C)cc1 26.9%
Cc1cc(C(=O)CSc2nnnn2C)c(C)n1CCc1ccc(F)cc1 15.4%
CNC(=O)c1sccc1SCc1c(Cl)cccc1Cl -1.14%
CC1=C(C(=O)OCC(Cl)(Cl)Cl)N2C(=O)C(NC(=O)Cc3ccccc3)C2SC1 (stereo unspecified) 67.2%
Cc1nnc(SCC2=C(C(=O)O)N3C(=O)C(NC(=O)Cc4ccccc4)C3SC2)s1 (stereo unspecified) 7.27%
COc1ccccc1N1CC(C(=O)OCc2nc(N)nc(Nc3ccccc3)n2)CC1=O (stereo unspecified) 15.4%
CC1(C(=O)N2CCOCC2)CCCCC1 -0.21%
Cc1cc(C)cc(OCC(=O)Nc2cc(C)on2)c1 0.63%
CCn1c(CNC(=O)c2cccc(C)c2)nnc1SCC(=O)NC1=NCCS1 -12%
CCCNS(=O)(=O)c1ccc(OCC(=O)N2CCC(C(=O)OCC)CC2)cc1 -4.14%
CCOC(=O)N1CCN(C(=O)COc2ccc(S(=O)(=O)NC(C)C)cc2)CC1 -4.61%
O=C(Nc1ccc2c(c1)OCCO2)c1ccc(Cl)cc1 -3.98%
CC(=O)c1cc2c(cc1NC(=O)c1cccc(S(=O)(=O)N3CCN(C)CC3)c1)OCO2 -12.7%
C/C(=N\NC(=O)c1ccc(=O)[nH]n1)c1cccnc1 3.66%
COc1ccc(-c2csc(COC(=O)C(C)(C)C)n2)cc1 -3.51%
CC(C)(C)C(=O)OCc1nc(-c2ccc(Cl)cc2)cs1 -5.87%
N#C/C(=C\c1ccc(-c2cccc([N+](=O)[O-])c2)o1)C(=O)Nc1nc(-c2cccs2)cs1 3.46%
Cc1cccc(NC(=O)CN(C)S(=O)(=O)c2cccc3cccnc23)c1 2.4%
Cc1cc(C#N)c(C)c(SCc2[nH]nc3c2C(c2ccccc2)C(C#N)=C(N)O3)n1 (stereo unspecified) 7.14%
COC(=O)c1ccccc1NC(=O)CN1CCC(C)CC1 26.5%
Cc1c(NC2=C(Cl)C(=O)N(c3ccccc3)C2=O)c(=O)n(-c2ccccc2)n1C 6.24%
COCCN(C(=O)COC(=O)CSc1cc(C)ccc1C)c1c(N)n(Cc2ccccc2)c(=O)[nH]c1=O -5.52%
CC(=O)Nc1ccc2c(c1)OCCOCCOc1cc(NC(C)=O)ccc1OCCOCCOCCO2 30.1%
CC(=O)Nc1ccc2c(c1)OCCO2 -3.04%
O=C(O)c1cccc(-n2cccc2C=C2C(=O)c3ccccc3C2=O)c1 29.9%
COc1ccc(-n2cccc2/C=C/[N+](=O)[O-])cc1 20.8%
CC(C)[C@H](NC(=O)OCc1ccccc1)C(=O)OCC(=O)N1CCN(c2ccc(F)cc2)CC1 -1.08%
CCNc1nc(ON=C(C)C)nc(N(C)C)n1 -7.57%
CCC(C)NC(=O)c1ccc(CSCc2ccccc2Cl)o1 (stereo unspecified) 2.45%
COc1ccc(OC)c(Nc2nc(-c3cccs3)cs2)c1 3.68%
COc1ccc(OC)c(Nc2nc(-c3sc(N)nc3C)cs2)c1 7.55%
Cc1ccc(C2/C(=C(\O)c3ccc4c(c3)OCCO4)C(=O)C(=O)N2CC2CCCO2)cc1 (stereo unspecified) -0.97%
COc1ccc(/C(C)=N/NC(=O)CNC(=O)c2cccnc2)c(OC)c1 3.46%
COc1ccc(OC)c(NC(=O)NC2CCCCCCC2)c1 -6.56%
COc1ccccc1C(=O)N1CCCC(c2nc(-c3cc(OC)c(OC)c(OC)c3)no2)C1 (stereo unspecified) -8.18%
CCOC(=O)C1=C(c2ccccc2)N=c2s/c(=C\c3cccc(O)c3)c(=O)n2C1c1cccs1 (stereo unspecified) -2.23% and -5.42%
COc1ccc(C2C(C(C)=O)=C(C)N=c3s/c(=C\c4ccco4)c(=O)n32)c(OC)c1 (stereo unspecified) 31.2%
CC1=C(C(=O)Nc2ccccc2C)C(c2ccc(C)o2)n2c(s/c(=C/c3ccccc3)c2=O)=N1 (stereo unspecified) 29.2%
CCOC(=O)C1=C(C)N=c2s/c(=C/c3ccccc3)c(=O)n2C1c1ccc(OC)c(OC)c1 (stereo unspecified) 1.78%
CC1=C(C(=O)Nc2ccccc2)C(c2ccc(C)o2)n2c(s/c(=C/c3ccccc3)c2=O)=N1 (stereo unspecified) 12.7%
CCOC(=O)C1=C(c2ccccc2)N=c2s/c(=C\c3ccc(O)cc3)c(=O)n2C1c1cccs1 (stereo unspecified) -10.4%
COc1cccc(CNC(=O)CSCc2cnn(-c3ccccc3)c2-n2cccc2)c1 2.53% and 7.19%
CC(=O)c1cnc2n(c1=O)CCS2 -2.48%
COc1ccc(C(CC(=O)c2ccc(C)cc2)C(C#N)C#N)cc1OC (stereo unspecified) -6.99%
O=C(O)CCCNC(=O)OCc1ccccc1 -2.72%
CC1CCN(S(=O)(=O)c2ccc(S(=O)(=O)NCC3COCCO3)cc2)CC1 (stereo unspecified) 8.23%
CCNS(=O)(=O)c1ccc(CCC(=O)O)cc1 -1.11%
